Measurements published in the supplement of paper PMC10849652.
The full data set covers some 8,800 targets. This sample favours those with a hit. About 0.5% of all pairs of compound and target were hits. Unmarked numbers belong to inactive results.

Legend:
Assay in all cases: log2 fold change, soluble protein after heating vs DMSO (PISA); higher = thermal stabilisation; K562 lysate, 10 uM; active = over 0.2 and 3.5 SD of the protein, either way, in both replicates (recomputed)
ibrutinib = compound: C=CC(=O)N1CCC[C@@H](n2nc(-c3ccc(Oc4ccccc4)cc3)c3c(N)ncnc32)C1 [ibrutinib]
Method in brief: (§1)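 The values are log-two fold changes in thermal stability compared with solvent controls and come from duplicates. They were obtained by TMTpro 16plex LC-MS/MS, with channel sums equalised, on the supernatant after 21,000xg for 90 min. That supernatant came from crude K562 extract at 1 mg/mL protein treated with 10 μM compound for 30 min, heated for 3 min across 48°C-58°C, pooled and brought to 0.5% NP-40 at 4°C.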

[1] = compound: CC(=O)c1cnc2ccc(-c3cc(Cl)c(O)c(Cl)c3)nc2c1N[C@H]1CC[C@H](CN(C)C)CC1
Method in brief: as §1

ralimetinib = compound: CC(C)(C)Cn1c(N)nc2ccc(-c3[nH]c(C(C)(C)C)nc3-c3ccc(F)cc3)nc21 [ralimetinib]
Method in brief: as §1

[2] = compound: CC(C)(O)CC(=O)NCCn1ccc2ncnc(Nc3ccc(Oc4cccc(C(F)(F)F)c4)c(Cl)c3)c21
Method in brief: as §1

[3] = compound: CC(C)C1=C2N=C(C=C(N2N=C1)NCC3=CC=CC=C3)NCCCCCCN
Method in brief: as §1

[4] = compound: CC1=C(C(CC(=O)N1)C2=CC=C(C=C2)C(F)(F)F)C(=O)NC3=C(C=C4C(=C3)C=NN4)F
Method in brief: as §1

[5] = compound: CC1=C(C2=C(C=C1)C(=O)C3=CC=CC=C3N2CCCN)C
Method in brief: as §1

[6] = compound: CC1=C(C=C(C=C1)NC(=O)C2=CC(=CC=C2)C(C)(C)C#N)NC3=CC4=C(C=C3)N=CN(C4=O)C
Method in brief: as §1

[7] = compound: CC1=C(C=C(C=C1)NC(=O)C2=CC(=CC=C2)N(C)C)NC(=O)C3=CC=C(C=C3)O
Method in brief: as §1

[8] = compound: CC1=CC=C(C=C1)SC2=C3C=C(SC3=CN=C2)C(=O)N
Method in brief: as §1

Chain of UniProt P68400 (P68400 whole entry, looked up): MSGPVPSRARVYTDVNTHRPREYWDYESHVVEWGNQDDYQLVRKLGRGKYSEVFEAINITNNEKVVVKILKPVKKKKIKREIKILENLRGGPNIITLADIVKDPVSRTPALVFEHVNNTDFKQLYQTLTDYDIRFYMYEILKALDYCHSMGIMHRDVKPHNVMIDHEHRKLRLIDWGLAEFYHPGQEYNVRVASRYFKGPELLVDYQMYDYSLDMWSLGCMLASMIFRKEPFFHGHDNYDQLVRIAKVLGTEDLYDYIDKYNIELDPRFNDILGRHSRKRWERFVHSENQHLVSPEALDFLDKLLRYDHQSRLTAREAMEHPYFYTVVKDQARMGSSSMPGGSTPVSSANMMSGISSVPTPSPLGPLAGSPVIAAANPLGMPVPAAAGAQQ
Chain of UniProt P61923 (P61923 whole entry, looked up): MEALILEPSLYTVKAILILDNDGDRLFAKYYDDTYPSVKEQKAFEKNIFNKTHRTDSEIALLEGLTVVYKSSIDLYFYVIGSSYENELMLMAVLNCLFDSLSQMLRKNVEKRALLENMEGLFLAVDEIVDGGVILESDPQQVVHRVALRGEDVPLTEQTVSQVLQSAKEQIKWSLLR
Chain of UniProt Q9H5X1 (Q9H5X1 whole entry, looked up): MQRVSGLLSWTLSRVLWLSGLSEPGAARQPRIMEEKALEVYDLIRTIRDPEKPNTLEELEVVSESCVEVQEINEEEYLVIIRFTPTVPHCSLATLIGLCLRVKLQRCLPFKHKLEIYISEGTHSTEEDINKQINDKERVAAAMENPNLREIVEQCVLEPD
Chain of UniProt P83436 (P83436 whole entry, looked up): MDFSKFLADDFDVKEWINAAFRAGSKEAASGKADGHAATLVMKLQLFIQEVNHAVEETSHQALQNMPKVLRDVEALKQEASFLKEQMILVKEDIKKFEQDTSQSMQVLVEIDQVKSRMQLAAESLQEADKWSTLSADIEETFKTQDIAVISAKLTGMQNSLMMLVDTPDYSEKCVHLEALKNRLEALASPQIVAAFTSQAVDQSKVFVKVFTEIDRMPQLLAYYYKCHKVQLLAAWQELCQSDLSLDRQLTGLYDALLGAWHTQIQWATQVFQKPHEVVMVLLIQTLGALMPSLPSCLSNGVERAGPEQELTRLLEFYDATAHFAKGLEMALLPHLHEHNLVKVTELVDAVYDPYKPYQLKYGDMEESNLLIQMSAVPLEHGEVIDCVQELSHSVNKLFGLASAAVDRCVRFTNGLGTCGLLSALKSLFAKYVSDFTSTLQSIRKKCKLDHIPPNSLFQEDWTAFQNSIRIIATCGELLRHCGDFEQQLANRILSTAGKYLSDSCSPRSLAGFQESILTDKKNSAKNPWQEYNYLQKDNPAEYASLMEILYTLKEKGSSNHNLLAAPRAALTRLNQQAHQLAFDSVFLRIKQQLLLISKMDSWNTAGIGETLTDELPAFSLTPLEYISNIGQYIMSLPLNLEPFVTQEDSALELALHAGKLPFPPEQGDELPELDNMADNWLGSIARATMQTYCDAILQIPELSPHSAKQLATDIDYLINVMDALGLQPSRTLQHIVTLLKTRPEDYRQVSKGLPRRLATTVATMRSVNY
Chain of UniProt Q13616 (Q13616 whole entry, looked up): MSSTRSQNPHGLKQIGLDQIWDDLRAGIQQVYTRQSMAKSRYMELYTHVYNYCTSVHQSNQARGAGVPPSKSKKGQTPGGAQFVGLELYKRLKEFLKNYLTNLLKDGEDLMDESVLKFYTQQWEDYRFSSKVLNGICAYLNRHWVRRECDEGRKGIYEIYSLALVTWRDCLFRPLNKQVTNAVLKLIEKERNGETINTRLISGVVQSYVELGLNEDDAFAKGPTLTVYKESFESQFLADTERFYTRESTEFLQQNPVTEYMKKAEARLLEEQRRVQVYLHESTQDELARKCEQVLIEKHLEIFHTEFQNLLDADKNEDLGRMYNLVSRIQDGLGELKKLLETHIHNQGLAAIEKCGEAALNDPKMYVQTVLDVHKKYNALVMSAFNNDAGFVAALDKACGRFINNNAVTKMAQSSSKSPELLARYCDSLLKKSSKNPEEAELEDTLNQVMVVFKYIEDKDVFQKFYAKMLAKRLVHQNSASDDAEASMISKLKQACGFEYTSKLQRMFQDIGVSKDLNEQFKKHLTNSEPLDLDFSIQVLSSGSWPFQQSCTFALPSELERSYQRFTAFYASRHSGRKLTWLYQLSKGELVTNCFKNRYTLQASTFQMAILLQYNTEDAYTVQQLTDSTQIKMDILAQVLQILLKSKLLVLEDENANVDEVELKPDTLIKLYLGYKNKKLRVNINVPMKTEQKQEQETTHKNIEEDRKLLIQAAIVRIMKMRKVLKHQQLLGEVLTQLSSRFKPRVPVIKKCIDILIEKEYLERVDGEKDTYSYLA
Chain of UniProt Q6UX07 (Q6UX07 whole entry, looked up): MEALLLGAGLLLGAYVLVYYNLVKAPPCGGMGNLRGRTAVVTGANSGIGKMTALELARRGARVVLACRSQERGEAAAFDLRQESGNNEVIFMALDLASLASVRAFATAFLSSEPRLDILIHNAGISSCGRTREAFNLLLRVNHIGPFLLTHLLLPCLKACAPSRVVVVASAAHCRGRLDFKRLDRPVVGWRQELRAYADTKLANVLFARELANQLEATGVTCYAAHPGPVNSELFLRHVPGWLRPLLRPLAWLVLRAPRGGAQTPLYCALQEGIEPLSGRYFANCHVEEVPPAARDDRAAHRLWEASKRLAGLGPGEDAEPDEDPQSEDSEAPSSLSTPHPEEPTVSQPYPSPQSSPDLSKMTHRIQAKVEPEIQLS
Chain of UniProt Q9NSV4 (Q9NSV4 whole entry, looked up): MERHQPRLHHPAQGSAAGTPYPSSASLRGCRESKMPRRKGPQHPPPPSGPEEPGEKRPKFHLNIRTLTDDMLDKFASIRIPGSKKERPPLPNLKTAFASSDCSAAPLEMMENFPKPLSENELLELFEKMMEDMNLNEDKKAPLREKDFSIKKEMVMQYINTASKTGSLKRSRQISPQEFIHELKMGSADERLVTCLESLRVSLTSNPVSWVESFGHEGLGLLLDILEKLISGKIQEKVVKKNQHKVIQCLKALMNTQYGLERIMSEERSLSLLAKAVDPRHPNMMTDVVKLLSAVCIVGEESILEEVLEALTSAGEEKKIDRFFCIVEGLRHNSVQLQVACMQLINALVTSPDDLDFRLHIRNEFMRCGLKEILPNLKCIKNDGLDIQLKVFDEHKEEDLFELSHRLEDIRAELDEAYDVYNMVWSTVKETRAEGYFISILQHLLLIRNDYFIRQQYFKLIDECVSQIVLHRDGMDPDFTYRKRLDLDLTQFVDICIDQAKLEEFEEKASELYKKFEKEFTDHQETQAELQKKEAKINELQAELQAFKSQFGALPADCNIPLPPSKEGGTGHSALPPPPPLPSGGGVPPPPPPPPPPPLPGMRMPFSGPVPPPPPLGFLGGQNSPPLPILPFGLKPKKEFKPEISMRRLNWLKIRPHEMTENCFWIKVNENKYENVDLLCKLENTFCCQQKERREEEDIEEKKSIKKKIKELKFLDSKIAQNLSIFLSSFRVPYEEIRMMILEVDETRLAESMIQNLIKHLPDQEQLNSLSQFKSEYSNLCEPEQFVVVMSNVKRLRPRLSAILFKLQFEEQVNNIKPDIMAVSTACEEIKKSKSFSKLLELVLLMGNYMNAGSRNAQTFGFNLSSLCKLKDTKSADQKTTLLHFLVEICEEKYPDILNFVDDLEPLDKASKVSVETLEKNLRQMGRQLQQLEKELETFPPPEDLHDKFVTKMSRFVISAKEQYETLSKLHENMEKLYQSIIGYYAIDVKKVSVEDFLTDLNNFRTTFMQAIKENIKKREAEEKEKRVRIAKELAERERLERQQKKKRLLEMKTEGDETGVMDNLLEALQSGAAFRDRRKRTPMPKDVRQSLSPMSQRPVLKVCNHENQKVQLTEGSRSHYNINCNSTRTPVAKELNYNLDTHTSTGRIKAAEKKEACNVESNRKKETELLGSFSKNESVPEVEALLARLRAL
Chain of UniProt O15111 (O15111 whole entry, looked up): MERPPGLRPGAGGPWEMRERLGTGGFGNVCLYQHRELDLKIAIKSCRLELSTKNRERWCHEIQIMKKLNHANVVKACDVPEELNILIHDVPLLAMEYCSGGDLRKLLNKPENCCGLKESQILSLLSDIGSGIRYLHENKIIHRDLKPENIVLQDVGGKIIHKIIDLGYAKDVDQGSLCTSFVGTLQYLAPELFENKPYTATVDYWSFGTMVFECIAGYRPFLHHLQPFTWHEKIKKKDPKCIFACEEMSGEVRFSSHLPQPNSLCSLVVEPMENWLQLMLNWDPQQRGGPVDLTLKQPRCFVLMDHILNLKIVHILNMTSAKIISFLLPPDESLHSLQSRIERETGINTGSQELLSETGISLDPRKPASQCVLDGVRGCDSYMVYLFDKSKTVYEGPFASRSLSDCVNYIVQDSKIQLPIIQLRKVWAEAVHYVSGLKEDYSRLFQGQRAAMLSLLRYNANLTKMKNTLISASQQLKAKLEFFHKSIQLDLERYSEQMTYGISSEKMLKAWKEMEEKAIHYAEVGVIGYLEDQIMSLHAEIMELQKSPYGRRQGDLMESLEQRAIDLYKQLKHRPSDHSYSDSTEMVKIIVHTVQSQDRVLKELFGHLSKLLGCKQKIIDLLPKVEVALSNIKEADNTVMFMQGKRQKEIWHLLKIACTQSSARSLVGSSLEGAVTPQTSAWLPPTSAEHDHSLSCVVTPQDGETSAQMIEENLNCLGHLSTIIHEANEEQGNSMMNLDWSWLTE
Chain of UniProt Q9H3Z4 (Q9H3Z4 whole entry, looked up): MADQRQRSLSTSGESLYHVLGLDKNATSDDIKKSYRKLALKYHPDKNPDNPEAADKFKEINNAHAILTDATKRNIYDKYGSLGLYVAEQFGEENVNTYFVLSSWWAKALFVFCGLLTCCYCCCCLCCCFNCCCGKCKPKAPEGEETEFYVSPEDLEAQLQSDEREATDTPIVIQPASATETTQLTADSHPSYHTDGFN
Chain of UniProt Q99828 (Q99828 whole entry, looked up): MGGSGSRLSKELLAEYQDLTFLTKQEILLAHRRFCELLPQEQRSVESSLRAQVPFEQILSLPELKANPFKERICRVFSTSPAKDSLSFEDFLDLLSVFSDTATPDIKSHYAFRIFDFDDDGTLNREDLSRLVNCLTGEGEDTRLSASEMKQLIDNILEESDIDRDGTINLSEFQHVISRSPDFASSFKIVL

| Target | log2 fold change (ibrutinib) | log2 fold change [1] | log2 fold change (ralimetinib) | log2 fold change [2] | log2 fold change [3] | log2 fold change [4] | log2 fold change [5] | log2 fold change [6] | log2 fold change [7] | log2 fold change [8] |
| --- | --- | --- | --- | --- | --- | --- | --- | --- | --- | --- |
| DNAAF5 (UniProt Q86Y56) | -0.043 | 0.032 | 0.074 | -0.049 | -0.043 | -0.002 | -0.005 | -0.035 | 0.047 | 0.061 |
| CSNK1G3 (UniProt Q9Y6M4) | -0.025 | 0.529 (active) | 0.003 | -0.048 | -0.038 | -0.007 | 0.024 | 0.031 | -0.066 | 0.132 |
| DDB2 (UniProt Q92466) | 0.075 | -0.016 | 0.009 | -0.033 | -0.007 | 0.091 | -0.003 | 0.009 | 0 | 0.01 |
| DLG3 isoform 2 (UniProt Q92796) | 0.034 | 0.009 | 0.124 | 0.042 | -0.005 | 0.055 | -0.009 | -0.023 | -0.033 | 0.024 |
| DMXL1 (UniProt Q9Y485) | -0.02 | -0.025 | 0.021 | -0.012 | 0.016 | -0.001 | -0.024 | 0 | 0.064 | -0.026 |
| COL6A5 (UniProt A8TX70) | 0.046 | -0.023 | -0.083 | -0.141 | 0.018 | 0.063 | -0.038 | 0.108 | -0.011 | -0.053 |
| DDA1 (UniProt Q9BW61) | 0.108 | -0.003 | 0 | 0.019 | -0.072 | 0.028 | 0.022 | 0.01 | 0.018 | -0.017 |
| CHURC1 isoform 2 (UniProt Q8WUH1) | 0.055 | 0.05 | 0.027 | -0.077 | 0.07 | -0.065 | 0.057 | 0.085 | -0.102 | 0.004 |
| CSNK2B (UniProt P67870) | -0.004 | 0.408 (active) | 0.003 | -0.013 | 0 | -0.054 | 0.114 | -0.004 | -0.015 | -0.016 |
| CUL1 (UniProt Q13616) | 0.02 | 0.005 | -0.004 | -0.016 | -0.018 | -0.014 | 0.016 | 0.02 | -0.001 | -0.01 |
| CMIP (UniProt Q8IY22) | 0.057 | 0.024 | 0 | 0.004 | -0.011 | 0.001 | -0.021 | 0 | 0.029 | 0.004 |
| DNAJC5 (UniProt Q9H3Z4) | -0.029 | -0.072 | -0.013 | -0.043 | -0.044 | 0.06 | -0.008 | 0.048 | -0.036 | -0.116 |
| CSNK1A1 (UniProt P48729) | -0.098 | 0.148 | 0.088 | -0.002 | -0.035 | -0.019 | -0.002 | -0.029 | 0 | 0.003 |
| COPZ1 isoform 4 (UniProt P61923) | 0.123 | 0.007 | 0 | 0.013 | 0.02 | -0.054 | 0.037 | 0.03 | -0.012 | 0.117 |
| CNST (UniProt Q6PJW8) | 0 | 0.006 | 0.031 | 0.022 | 0.012 | 0.176 | -0.01 | -0.035 | 0.006 | -0.002 |
| DHRS13 (UniProt Q6UX07) | -0.106 | -0.003 | 0.094 | -0.111 | -0.073 | 0.082 | -0.292 | 0.03 | -0.009 | 0.111 |
| CIB1 (UniProt Q99828) | 0.096 | -0.137 | 0.004 | -0.056 | -0.027 | 0.007 | -0.041 | 0.042 | -0.003 | -0.066 |
| CMSS1 (UniProt Q9BQ75) | -0.012 | -0.016 | -0.002 | -0.011 | 0.047 | -0.015 | 0.027 | -0.059 | 0.019 | -0.004 |
| CHUK (UniProt O15111) | 0.034 | 0.04 | 0.063 | 0.071 | 0.014 | -0.047 | -0.014 | -0.013 | 0.009 | -0.016 |
| DIAPH3 (UniProt Q9NSV4) | 0.012 | 0.093 | 0.086 | -0.032 | -0.066 | 0.043 | 0.005 | -0.011 | 0.038 | -0.035 |
| DIAPH1 (UniProt O60610) | -0.028 | -0.004 | -0.006 | 0.005 | -0.01 | -0.009 | 0.003 | -0.004 | 0.001 | 0.004 |
| CSNK2A1 (UniProt P68400) | -0.041 | 0.468 (active) | 0.002 | -0.028 | -0.054 | -0.039 | 0.158 | -0.078 | -0.01 | 0.002 |
| CNOT2 (UniProt Q9NZN8) | 0.022 | 0.037 | 0.016 | -0.013 | -0.001 | -0.01 | 0.03 | 0.006 | -0.007 | 0.011 |
| CSDE1 isoform 4 (UniProt O75534) | -0.007 | -0.003 | 0.017 | 0.03 | 0.003 | -0.013 | 0.004 | -0.022 | 0.012 | 0.009 |
| CIAO2A (UniProt Q9H5X1) | 0.005 | 0.044 | 0.053 | -0.034 | 0.056 | 0.032 | -0.06 | -0.026 | -0.067 | -0.02 |
| DHFR (UniProt P00374) | -0.013 | 0.155 | -0.058 | 0.016 | 0.024 | -0.018 | -0.013 | -0.029 | 0.025 | 0.033 |
| CSPP1 (UniProt Q1MSJ5) | 0.052 | 0 | 0 | 0.026 | -0.023 | 0 | -0.015 | -0.074 | -0.006 | 0.084 |
| CMBL (UniProt Q96DG6) | -0.059 | 0.22 (active) | 0.018 | -0.009 | -0.056 | -0.082 | 0 | 0.014 | -0.04 | -0.011 |
| COG7 (UniProt P83436) | -0.04 | -0.012 | 0.03 | 0.006 | -0.049 | -0.034 | -0.001 | -0.029 | 0.058 | -0.007 |
